Sampled rows, rich in hits. Any-hit rate of the full collection: about 3%.
SENP8 block-1 = SENP8 (human) protease inhibition. Q96LD8. recombinant SENP8, Nedd8 substrate fluorescence. inhibition, % at 20 µM. 0.64% of 360,000 active. AID 602440; in the data active = inhibition mostly above about 40%, no sharp cut-off; inactive = mostly below about 27%
Target sequence (Q96LD8 whole entry, looked up): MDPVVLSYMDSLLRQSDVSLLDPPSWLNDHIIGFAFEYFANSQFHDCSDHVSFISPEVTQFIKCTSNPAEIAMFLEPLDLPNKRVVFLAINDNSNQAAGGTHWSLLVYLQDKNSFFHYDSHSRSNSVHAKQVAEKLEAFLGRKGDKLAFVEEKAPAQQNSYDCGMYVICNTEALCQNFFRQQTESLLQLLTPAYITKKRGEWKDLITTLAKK
SENP7 inh = SENP7 protease inhibition; recombinant SENP7, Z-RLRGG-aminoluciferin luminescence, 40 min; Q9BQF6; inhibition, % at 5 µM; AID 434973; 1.5% of 330,000 active;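 active = inhibition above about 50% at the single test dose, limit read from the data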;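 note: plate controls were DMSO with enzyme for no effect and no enzyme buffer wells for full effect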
PPC-1+TRAIL kill = compounds killing PPC-1 cancer cells with TRAIL present (potentiator screen, no TRAIL-free arm); AID 1443; cell killing (% activity), % at 4 µM or 5 µM; PPC-1 cells + TRAIL, ATPLite viability luminescence; 0.41% of 220,000 active;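 active = cell killing above 50% in the first pass at 4 µM, then a duplicate retest at 5 µM averaging 50% or more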;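 note: plate controls were cells with TRAIL plus DMSO for no effect and medium-only wells lacking cells for full effect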
SENP6 block = blocks the human protease SENP6 | Q9GZR1 | Recombinant SENP6 catalytic domain, aminoluciferin luminescence | inhibition, % at 10 µM | 1.8% of 330,000 active | AID 2599;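 active = inhibition above about 50% at the single tested dose, limit read from the data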;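 note: plate controls were DMSO wells with enzyme for no effect and DMSO wells lacking enzyme for full effect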
Target sequence (Q9GZR1 628-1112 limits assumed): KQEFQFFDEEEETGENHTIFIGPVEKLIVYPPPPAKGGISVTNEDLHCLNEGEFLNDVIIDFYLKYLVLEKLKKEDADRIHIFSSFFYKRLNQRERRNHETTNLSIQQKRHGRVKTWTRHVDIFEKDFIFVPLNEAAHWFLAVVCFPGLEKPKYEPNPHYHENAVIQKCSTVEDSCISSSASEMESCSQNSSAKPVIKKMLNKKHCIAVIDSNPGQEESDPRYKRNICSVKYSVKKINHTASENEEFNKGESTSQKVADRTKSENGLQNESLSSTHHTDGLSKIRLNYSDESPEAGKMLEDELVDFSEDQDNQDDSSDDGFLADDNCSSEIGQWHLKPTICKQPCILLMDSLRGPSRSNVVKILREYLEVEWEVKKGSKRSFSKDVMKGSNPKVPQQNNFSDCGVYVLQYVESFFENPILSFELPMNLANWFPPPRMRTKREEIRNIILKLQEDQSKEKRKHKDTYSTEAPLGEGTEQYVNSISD
SENP8 block-2 = SENP8 protease inhibition. Q96LD8. purified SENP8, Z-RLRGG-aminoluciferin cleavage, luminescence. inhibition, % at 10 µM. 1.2% of 330,000 active; in the data active = inhibition above about 50%
TRAIL sens C8 = sensitizes caspase-8 expressing cells to TRAIL. NB7+C8 cells + TRAIL, ATPlite viability luminescence. inhibition (viability loss, TRAIL sensitization), % at 10 µM. 1% of 360,000 active. AID 624354;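 active = compounds causing at least 50% loss of cell viability in the single-dose screen, relative to plate controls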
SENP8 conf = human SENP8 inhibition, confirmed. shares compounds with SENP7 inh. Recombinant SENP8, Z-RLRGG-aminoluciferin luminescence, 60 min. inhibition, % at 12.5 µM. 40% of 6,200 active. AID 488912;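 active = mean inhibition across replicates above about 50%, limit read from the data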
SENP6 confirm = human SENP6 inhibition, confirmed; shares compounds with SENP7 inh; AID 488915; inhibition, % at 12.5 µM; recombinant SENP6, Z-RLRGG-aminoluciferin luminescence; 58% of 6,200 active
SENP7 confirm = human SENP7 inhibition, confirmed. 69% of 6,200 active. inhibition, % at 12.5 µM. shares compounds with SENP7 inh. recombinant SENP7, Z-RLRGG-aminoluciferin luminescence, 40 min
Casp3 SENP sel = caspase-3 inhibition (SENP selectivity assay). shares compounds with SENP7 inh. purified caspase-3, Z-DEVD-aminoluciferin luminescence, 60 min. inhibition, % at 12.5 µM. 60% of 6,200 active. AID 488918;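 active = mean inhibition above about 50%, limit read from the data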;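 note: plate controls were enzyme with DMSO for no effect and wells without caspase-3 for full effect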
Luc interf = interferes with luciferase luminescence in SENP counter-screen | AID 488919 | 39% of 6,200 active | Pre-incubated SENP8/Z-RLRGG-aminoluciferin, luciferase luminescence interference | shares compounds with SENP7 inh | inhibition, % at 12.5 µM;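 active = mean inhibition above about 50% when retested at one dose, limit read from the data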;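 note: plate controls were DMSO wells with completed reaction for no effect and substrate without enzyme for full effect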
* hit, by the source's call; i = inactive; / = no result shown; ! = repeats disagree.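 Rule for the calls, unless noted: active = mean inhibition above about 50% in the one-dose retest (limit read from the data); inactive = the rest.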

SMILES	SENP8 block-1	SENP7 inh	PPC-1+TRAIL kill	SENP6 block	SENP8 block-2	TRAIL sens C8	SENP8 conf	SENP6 confirm	SENP7 confirm	Casp3 SENP sel	Luc interf
CC(C)NC(=O)CN1C(=O)CSc2ccc(S(=O)(=O)N3CCCC3)cc21	21.9	11.8	/	-10.5	-17.8	0.2	/	/	/	/	/
O=[N+]([O-])c1ccc(O)c(/C=N/NC(=S)Nc2ccc(Cl)cc2Cl)c1	27.9	57.1*	22.8	94.2*	87.5*	22.6	76.7*	85.3*	54.7*	35.4	6.2
CCc1sc(C(=O)Nc2nccs2)cc1C	-7.5	79.9*	/	80.0*	67.5*	23.9	83.2*	81.2*	95.9*	79.3*	14.6
Cc1ccc(-c2nc(C)c(C(=O)O)s2)cc1	-24.9	97.5*	11.1	95.0*	93.4*	16.4	98.9*	99.7*	103.2*	92.3*	98.2*
Cn1c(SCc2ccccc2F)nnc1-c1ccccn1	16.8	5.1	8.0	-1.7	5.2	-5.9	/	/	/	/	/
O=C(Nc1nc2ccccc2[nH]1)c1cccs1	-19.1	69.4*	46.9	17.0	44.5	43.6	42.7	72.6*	88.8*	87.5*	10.1
O=C(Nc1ccc2c(c1)OCCO2)c1ccc(Cl)c([N+](=O)[O-])c1	18.0	10.8	20.4	19.7	-10.0	34.1	/	/	/	/	/
COc1ccc(N(CC(=O)Nc2ccccc2F)S(=O)(=O)c2ccc(OC)c(OC)c2)cc1	21.1	-8.9	/	0.5	12.7	12.4	/	/	/	/	/
Cc1ccc(NC(=O)c2noc3c2CCCCC3)cc1C	11.3	62.5*	-8.4	43.9	8.8	16.9	13.9	13.4	27.1	17.8	9.3
Cc1cccc(C)c1NC(=O)C1(C)CN(S(C)(=O)=O)CC(=O)N1Cc1ccco1 (stereo not given)	15.1	/	/	/	/	1.3	/	/	/	/	/
CN(Cc1ccccc1)N=Nc1nc[nH]c1C(N)=O	22.9	/	/	/	/	-13.2	/	/	/	/	/
CC(C)CN(C(=O)COC(=O)c1ccccn1)c1c(N)n(Cc2ccccc2)c(=O)[nH]c1=O	1.1	-0.2	/	-5.8	2.8	-3.4	/	/	/	/	/
COc1ccccc1NC(=O)Cn1c([N+](=O)[O-])cnc1C	17.0	-4.8	/	-16.0	-7.5	-5.8	/	/	/	/	/
Cc1ccccc1NC(=S)Nc1cccc2cnccc12	-152.3	85.9*	22.6	97.8*	87.9*	2.8	15.5	32.8	19.0	10.2	6.0
O=C(Oc1cccc(-c2cnc3ccccc3n2)c1)c1ccco1	-16.9	51.8*	21.4	60.1*	59.1*	22.1	17.9	44.6	76.1*	61.0*	13.4
CC1(C(=O)NS(=O)(=O)c2ccc(F)cc2F)CCN1C(=O)Cc1cccc2ccccc12 (stereo not given)	17.8	/	/	/	/	-5.7	/	/	/	/	/
Cc1cccc(Nc2nnc(SCc3cn4ccsc4n3)s2)c1	16.6	61.0*	8.1	56.0*	42.4	4.0	40.8	40.2	72.5*	45.4	54.6*
CN1C(=O)/C(=C\c2ccc(OC(=O)c3ccco3)cc2)SC1=S	13.0	71.7*	/	73.9*	40.6	5.6	27.2	25.3	4.4	42.8	35.1
Cc1ccccc1OCCCC(=O)Nc1nccs1	7.6	-9.3	-4.6	-20.7	-5.5	8.3	/	/	/	/	/
NC(=O)c1c(NC(=O)c2cc3ccccc3o2)sc2c1CCC2	-437.7	37.7	27.5	59.6*	24.7	49.6*	14.2	16.8	67.1*	35.8	18.1
COc1ccc(CCN2C(=NC(C)=O)SC3CS(=O)(=O)CC32)cc1OC (stereo not given)	0.5	0.1	24.7	-11.7	-7.5	-9.1	/	/	/	/	/
O=C(/C=C/Nc1ccc(F)cc1F)c1ccc(Br)cc1	-63.9	67.5*	/	15.6	0.0	41.7	-5.8	-3.2	-1.4	16.9	3.4
COc1cccc(C(C(=O)NC2CCCC2)N(C(=O)CNC(=O)c2ccco2)c2cccnc2)c1 (stereo not given)	17.7	-5.6	/	0.8	-5.4	-1.2	/	/	/	/	/
CC(=O)Nc1cccc(-c2csc(Nc3ccc(C)cn3)n2)c1	-12.5	58.2*	15.7	68.9*	36.3	64.0*	66.1*	64.3*	87.3*	22.4	44.2
O=C(NC(=S)Nc1ccc(S(=O)(=O)Nc2nccs2)cc1)c1cccnc1	22.7	5.3	6.2	-7.3	2.8	-0.5	/	/	/	/	/
SMILES	SENP8 block-1	SENP7 inh	PPC-1+TRAIL kill	SENP6 block	SENP8 block-2	TRAIL sens C8	SENP8 conf	SENP6 confirm	SENP7 confirm	Casp3 SENP sel	Luc interf
COc1ccc(OCC(=O)N2CCCC(Nc3ccc(C)c(C)c3)C2)cc1 (stereo not given)	0.6	/	/	/	/	-11.5	/	/	/	/	/
CN(C)c1ccc(N/C=C/C(=O)C(C)(C)C)cc1	-46.2	-9.2	-7.3	-8.8	-6.9	-3.4	/	/	/	/	/
CCc1sc(C(=O)Nc2ncccc2O)cc1C	-2.9	65.8*	/	69.1*	34.2	35.9	62.0*	59.1*	86.8*	82.6*	64.3*
O=C(Nc1ccc(N2CCCC2)c(Cl)c1)c1cccs1	-7.1	48.5	40.6	26.4	58.2*	26.8	79.3*	74.5*	92.1*	70.1*	62.2*
CC(=O)NCc1ccc(-c2csc(-c3cccs3)n2)cc1	-66.8	39.9	/	62.0*	35.8	15.9	48.5	42.7	72.8*	35.1	56.7*
O=C(CCl)Nc1cccc(Oc2cnccn2)c1	11.3	10.7	/	9.2	0.1	10.7	/	/	/	/	/
CC(=Nc1ccccc1)c1sc2ccccc2c1O	-75.9	75.7*	30.0	85.2*	80.3*	34.6	88.3*	88.5*	98.5*	76.9*	75.7*
CCNc1nc(NC(C)(C)C)nc(N2CCCC2)n1	28.4	5.9	12.0	-29.1	-0.4	16.1	/	/	/	/	/
Cc1cccc(/C=C\c2nc3ccccc3c(=O)[nH]2)c1	-80.1	98.7*	37.8	88.8*	79.8*	58.0*	54.9*	49.2	54.4*	74.5*	10.2
Cc1cccc(NC(=O)CN2C(=O)S/C(=C\c3ccc(O)c([N+](=O)[O-])c3)C2=O)c1	26.4	-2.9	15.7	50.6*	27.0	0.9	13.2	4.2	17.3	23.5	15.0
CCOC(=O)c1c(C)[nH]c(C(=O)Nc2ccc3c(c2)OCO3)c1C	/	83.7*	14.9	16.1	59.5*	/	8.8	80.5*	96.5*	79.4*	48.3
O=[N+]([O-])c1ccc(O)c(C=Nc2cccc3ccccc23)c1	-421.5	19.1	/	57.9*	61.5*	15.8	8.9	11.6	0.4	0.7	0.2
CN(C)c1ccc(C(=O)c2ccc(O)cc2O)cc1	31.4	41.9	19.3	67.3*	49.1	3.3	53.8*	51.4*	83.2*	45.5	60.5*

Source: PubChem BioAssay (Sanford-Burnham Center for Chemical Genomics)
